Experimental data reported in PubChem BioAssay (NCI).
About 79,000 compounds went through this panel and 15% of them were active in at least one assay; those are over-represented in the sample as a whole. The source made the active and inactive calls. Rule as the data show it: active = growth inhibition above about 70%; inactive = the rest.

Tests used:
[1] = NCI Yeast Anticancer Drug Screen. Data for the rad50 strain (AID 155);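 also: 0% = growth of vehicle-only cultures of the same strain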; settings: S. cerevisiae rad50 strain growth inhibition, hits give high values
In short: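 Relative growth inhibition (compound vs vehicle) was measured in yeast with a defined repair-gene alteration.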

[2] = NCI Yeast Anticancer Drug Screen. Data for the mec2-1 strain (AID 157); settings: S. cerevisiae mec2-1 strain, hits give high values
In short: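 Test agents were screened against the mec2-1 yeast strain, with defined DNA repair or cell cycle alteration. Growth was scored as inhibition against vehicle-only controls.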

[3] = NCI Yeast Anticancer Drug Screen. Data for the sgs1 mgt1 strain (AID 161);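 also: 0% = growth of cultures given vehicle only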; settings: S. cerevisiae sgs1 mgt1 strain, hits give high values
In short: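 Mutant yeast exposed to compound; growth scored against vehicle-only wells.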

[4] = NCI Yeast Anticancer Drug Screen. Data for the cln2 rad14 strain (AID 165);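 also: 0% = growth equal to vehicle treated cultures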; settings: S. cerevisiae cln2 rad14 strain, hits give high values
In short: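 Growth of compound-exposed yeast (cln2 rad14 genotype) measured and expressed as inhibition relative to vehicle.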

[5] = NCI Yeast Anticancer Drug Screen. Data for the bub3 strain (AID 167); settings: S. cerevisiae bub3 mutant strain, hits give high values
In short: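 Screening used yeast with an engineered genetic alteration affecting cell cycle control. Compound-exposed cultures were compared with vehicle cultures, and reduced growth was taken as inhibition.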

[6] = NCI Yeast Anticancer Drug Screen. Data for the mlh1 rad18 strain (AID 175); settings: S. cerevisiae mlh1 rad18 strain growth inhibition, hits give high values
In short: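 In this whole-cell yeast screen, a strain with altered DNA damage repair is challenged with compound, and its growth is measured against matched vehicle-treated controls.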

[7] = at 5.0 µM (retest, dose inferred, filed as 0.5)
[8] = at 50.0 µM (retest, dose inferred, filed as 5.0)

Measured: growth inhibition

O=C1/C(=C/c2ccc([N+](=O)[O-])cc2)CNC/C1=C\c1ccc([N+](=O)[O-])cc1
active: [1]; [7] 74% | [1]; [8] 99% | [1]; at 50.0 µM 77% | [2]; [7] 87% | [2]; [8] 99% | [2]; at 50.0 µM 87.5% | [3]; [7] 93% | [3]; [8] 99% | [3]; at 50.0 µM 85.5% | [4]; [7] 73% | [4]; [8] 97% | [4]; at 50.0 µM 74% | [5]; [7] 90% | [5]; [8] 99% | [5]; at 50.0 µM 83.8% | [6]; [7] 96% | [6]; [8] 99% | [6]; at 50.0 µM 75.7%

COC(=O)c1ccc2c(c1)CC1(C2)Cc2ccccc2C1=O (stereo unspecified)
inactive: [1]; [7] 14% | [1]; at 50.0 µM 68% | [2]; [7] -20% | [3]; [7] -4% | [4]; [7] -37% | [4]; [8] 64% | [4]; at 50.0 µM 57.5% | [5]; [7] 6% | [6]; [7] -17%
active: [1]; [8] 88% | [2]; [8] 92% | [2]; at 50.0 µM 77% | [3]; [8] 84% | [3]; at 50.0 µM 83.5% | [5]; [8] 98% | [5]; at 50.0 µM 87.1% | [6]; [8] 94% | [6]; at 50.0 µM 79.5%

CC(C)(N)COB(c1ccccc1)c1ccccc1
active: [1]; [8] 99% | [1]; at 50.0 µM 99.7% | [2]; [8] 99% | [2]; at 50.0 µM 99.8% | [3]; [8] 99% | [3]; at 50.0 µM 99.8% | [4]; [8] 99% | [4]; at 50.0 µM 99.5% | [5]; [8] 98% | [5]; at 50.0 µM 99.8% | [6]; [8] 99% | [6]; at 50.0 µM 99.5%
inactive: [1]; [7] 10% | [2]; [7] -5% | [3]; [7] -1% | [4]; [7] 0% | [5]; [7] -4% | [6]; [7] -7%

CC(=O)OCCSCCOC(C)=O
inactive: [1]; [7] 20% | [2]; [7] -1% | [2]; at 50.0 µM 29.4% | [3]; [7] 6% | [4]; [7] 7% | [4]; [8] 23% | [4]; at 50.0 µM 12.2% | [5]; [7] 7% | [5]; at 50.0 µM 39% | [6]; [7] 7%
active: [1]; [8] 90% | [1]; at 50.0 µM 76.4% | [2]; [8] 84% | [3]; [8] 88% | [3]; at 50.0 µM 81% | [5]; [8] 88% | [6]; [8] 90% | [6]; at 50.0 µM 78.3%

O=C1c2cccc3cccc(c23)C1(Br)Br
inactive: [1]; [7] 36% | [1]; at 50.0 µM 68% | [2]; [7] 20% | [2]; at 50.0 µM 23.4% | [3]; [7] 45% | [4]; [7] 37% | [4]; at 50.0 µM 56.1% | [5]; [7] 26% | [5]; at 50.0 µM 55.6% | [6]; [7] 54% | [6]; at 50.0 µM 67.8%
active: [1]; [8] 99% | [2]; [8] 99% | [3]; [8] 98% | [3]; at 50.0 µM 70.8% | [4]; [8] 95% | [5]; [8] 97% | [6]; [8] 99%

Cc1ccc(/[N+]([O-])=C/c2ccccc2)cc1
inactive: [1]; [7] -2% | [1]; [8] -23% | [2]; [7] 4% | [2]; [8] -17% | [3]; [7] -13% | [3]; [8] -2% | [4]; [7] -46% | [4]; [8] -25% | [4]; at 50.0 µM 52.8% | [5]; [7] -12% | [5]; [8] 13% | [6]; [7] -27% | [6]; [8] -20%
active: [1]; at 50.0 µM 98.2% | [2]; at 50.0 µM 99.2% | [3]; at 50.0 µM 95.7% | [5]; at 50.0 µM 99% | [6]; at 50.0 µM 79.2%

CCOC(=O)C1=C(Nc2ccc(Br)cc2)OC/C1=N\NC(=O)c1ccccc1O
inactive: [1]; [7] 11% | [1]; [8] 11% | [1]; at 50.0 µM 50.6% | [2]; [7] -16% | [2]; [8] -16% | [2]; at 50.0 µM 53.5% | [3]; [7] 7% | [3]; [8] 7% | [4]; [7] 4% | [4]; [8] 4% | [4]; at 50.0 µM 25.7% | [5]; [7] 1% | [5]; [8] 1% | [5]; at 50.0 µM 66.8% | [6]; [7] 5% | [6]; [8] 5% | [6]; at 50.0 µM 67%
active: [3]; at 50.0 µM 71.6%
